Assay outcomes (PubChem BioAssay)
GAA glycogen – inhibitors or activators of human alpha-glucosidase glycogen cleavage | P10253 | recombinant GAA, glycogen substrate, Amplex Red glucose oxidase fluorescence | Potency, µM (top dose mostly 76.4 µM), for the others: at the top dose activity change, negative = inhibition, actives largely listed as inhibitors | hit rate 0.38% among 300,000 | AID 2100;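 also: potency is read from the fitted curve at half-maximal effect; 0% = full enzyme reaction and -100% = no-enzyme basal signal; the screen sought inhibitors and activators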
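Recombinant enzyme (4 nM final) with compounds titrated up to 77 uM and bovine liver glycogen (30 ug) in citrate pH 5.0, 0.01% Tween-20, 37 C 40 min. Released glucose detected by Amplex Red/glucose oxidase (Ex 573/Em 610); AC50 from Hill fits.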
GAA inh – inhibitors of human lysosomal alpha-glucosidase; P10253; purified human GAA, 4-MU-alpha-glucoside fluorescence; Potency, µM (series often up to 76.9 µM), without a hit: at the highest dose activity change, negative = inhibition, actives largely listed as inhibitors; hit rate 0.005% among 200,000; AID 1466;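 also: potency is read from the fitted curve at half-maximal effect; plate controls were uninhibited enzyme wells for no effect and no-enzyme background for full effect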
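Human alpha-glucosidase, 4 nM, pre-mixed with test compounds before 400 uM 4-methylumbelliferyl substrate; 20 min room temperature at pH 5.0. Fluorescence read after pH 10 stop; AC50 values from Hill-equation fits.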
GAA spleen mod – inhibitors or activators of human alpha-glucosidase in spleen homogenate; P10253; hit rate 0.006% among 240,000; human spleen homogenate, 4-MU-alpha-glucoside fluorescence; Potency, µM (doses to about 79.9 µM), without a hit: top-dose activity change, negative = inhibition, most hits filed as inhibitors;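 also: potency is read from the fitted curve at half-maximal effect; 0% = enzyme with vehicle and -100% = no enzyme basal signal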
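AC50 values come from Hill-equation fits of concentration-response data, normalized to no-enzyme and full-activity controls. Enzyme source: 1 ug human spleen homogenate; 1 mM fluorogenic 4-MU glucoside, pH 5.0 citrate buffer, 37 C, 40 min.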
GLA inh pH 4.5 – blocks human alpha-galactosidase A at pH 4.5 | P06280 | purified enzyme, 4-MU-alpha-Gal fluorescence, pH 4.5 | activity change, negative = inhibition, % at 105 µM | 230,000 tested, under 10 active;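 also: 0% = full activity with enzyme and -100% = basal without enzyme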
N370S GC mod – N370S glucocerebrosidase modulation, Gaucher chaperone candidate. N370S GC spleen homogenate, 4MU-glucoside fluorescence. P04062. Potency, µM (series often up to 59.4 µM), for the others: at the highest dose activity change, negative = inhibition, hits mostly inhibitors. hit rate 0.092% among 330,000;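 also: potency is read from the fitted curve at half-maximal effect; 0% = full enzyme activity and -100% = no enzyme basal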
GLA spleen mod – alpha-galactosidase A (human) modulation. P06280. human spleen homogenate, 4MU-alpha-Gal fluorescence, 40 min. Potency, µM (doses to about 80 µM), without a hit: at the highest dose activity change, negative = inhibition, usual class: inhibitors. hit rate 0.008% among 240,000. AID 2107;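 also: potency is read from the fitted curve at half-maximal effect; 0% = enzyme with vehicle and -100% = no enzyme basal signal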
Target sequence (P06280 32-429 limits assumed): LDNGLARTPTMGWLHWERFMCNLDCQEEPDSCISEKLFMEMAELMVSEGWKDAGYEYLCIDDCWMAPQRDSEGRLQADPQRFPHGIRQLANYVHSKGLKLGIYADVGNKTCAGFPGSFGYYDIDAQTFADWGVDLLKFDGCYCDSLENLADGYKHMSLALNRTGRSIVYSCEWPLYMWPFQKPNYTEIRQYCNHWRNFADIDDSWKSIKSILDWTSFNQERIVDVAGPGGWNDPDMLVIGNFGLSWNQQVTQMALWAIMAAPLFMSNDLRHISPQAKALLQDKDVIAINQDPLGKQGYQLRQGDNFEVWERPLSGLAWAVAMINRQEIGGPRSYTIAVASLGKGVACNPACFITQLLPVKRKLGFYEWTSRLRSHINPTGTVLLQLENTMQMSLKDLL
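Human spleen homogenate (1 ug) as enzyme source, 4-methylumbelliferyl-alpha-D-galactopyranoside 1 mM final, citrate/phosphate pH 5.0 with 0.01% Tween-20. Compounds 40 min at 37C, NaOH/glycine stop; fluorescence Ex 365/Em 440, Hill-fit AC50.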
* = called active by the depositor; ? = inconclusive; . = not tested or not shown; [ ] = another dose, or the depositor's remark. In the library only some 0.43% were active in any assay of this set; here they are far more common. Calls follow the shape of the dose curve; as a rule, active = well fitted curve in the direction sought with a large enough effect; inconclusive = small, poorly fitted or top-dose-only effect, or another doubt; inactive = no such curve, though single readings can be large; an effect the other way counts as inactive or inconclusive.

SMILES	GAA glycogen	GAA inh	GAA spleen mod	GLA inh pH 4.5	N370S GC mod	GLA spleen mod
Cc1ccc(/C=N/c2sc3c(c2C#N)CCCCC3)o1	?	-3%	4%	2	7%	4%
Cc1ccc(-c2nnc3c4ccccc4c(C)nn23)cc1NC(=O)CN1CCOCC1	1%	-4%	3%	5	5%	6%
CCCCC(=O)NC(Nc1sc2c(c1C(N)=O)CCCC2)(C(=O)OCC)C(F)(F)F (stereo unspecified)	?	-4%	-1%	-16	2%	0%
Cc1ccc(C)c(N2CCN(S(=O)(=O)c3ccc4[nH]c(=O)c(=O)[nH]c4c3)CC2)c1	-1%	-9%	-13%	0	13µM*	24%
CCOC(=O)NC1(NCc2ccccc2)Oc2ccccc2O1	16µM*	4%	1%	-4	-1%	5%
C/C1=C\[C@@H](O)C(C(C)C)C(OC(=O)c2ccc(O)cc2)C/C(C)=C/CC1 (stereo partly specified)	.	.	5%	.	-13%	-9%
Oc1ccc(/C=N/Nc2ccnc3cc(Cl)ccc23)cc1O	45µM*	.	0%	-1	-11%	7%
COC(=O)C[C@H]1c2ccccc2[C@H]2C(=C[C@@H](C)[C@H]3C(=O)N(O)C(=O)[C@H]32)N1C(=O)OC	.	.	-4%[17.4 µM]	7	-10%[12.8 µM]	-8%[17.5 µM]
CCCC[C@@H](C)/C=C(C)/C=C(\C)C(=O)NC1=C[C@@](O)(/C=C/C=C/C=C/C(=O)NC2=C(O)CCC2=O)[C@@H]2O[C@@H]2C1=O	.	.	1%	.	0%	1%
CC(C)C1C(=O)N(S(C)(=O)=O)[C@H]2CCN(C(=O)/C=C/CN3CCCCC3)[C@@H]12 (stereo partly specified)	.	.	-3%	.	4%	6%
c1ccc(-c2nc(NC3CCCC3)c3ccccc3n2)cc1	.	.	.	.	16µM*	.
Cc1ccc(-c2nc3ncccn3c2NC(=O)C2CC2)cc1	-4%	6%	0%	-20	0%	7%
Cc1ccc(O)c(Sc2cc(C)ccc2O)c1	28µM*	-10%	-4%	-4	0%	0%
COC(=O)CN1CC(=O)c2ccccc2S1(=O)=O	.	.	4%	.	-3%	0%
O=C(NNc1ccc(C2CCCCC2)cc1)C(O)(c1ccccc1)c1cccs1 (stereo unspecified)	20µM*	-14%	-15%	-9	?	6%
COC(=O)C1=C(C)NC(C)=C(C(=O)OCCCN2CCC(c3ccccc3)(c3ccccc3)CC2)[C@H]1c1cccc([N+](=O)[O-])c1	.	.	-1%	-17	?	10%
C=CCNC(=S)Nc1ccc(N(C)C)cc1	3.1µM*	-5%	-2%	-7	1%	-2%
Cc1ccc(-c2nnc(Nc3ccc(O)cc3)c3ccccc23)cc1S(=O)(=O)NCC1CCCO1 (stereo unspecified)	16µM*	.	.	.	.	.
Cc1cccc(NC(=S)N(CCCN2CCOCC2)Cc2ccccn2)c1	5%	-6%	-2%	2	?	0%
Oc1ccc(N2CCN(C(c3cccnc3)c3nnnn3Cc3ccccc3)CC2)cc1 (stereo unspecified)	16µM*	1%	3%	-5	?	6%
COC(=O)C1=C(C)NC(C)=C(C(=O)OCCCN2CCC(c3ccccc3)(c3ccccc3)CC2)C1c1cccc([N+](=O)[O-])c1 (stereo unspecified)	.	.	-1%	.	?	-8%
NC(=S)N=Nc1ccc(NN=C(N)N)cc1	40µM*	.	.	.	-9%	.
O=C(NCCN1CCOCC1)c1ccc2c(c1)N(Cc1ccccc1F)C(=O)c1ccccc1S2	0%	-4%	-12%	-15	10µM*	-4%
Oc1ccc(Nc2nc(-c3ccccc3F)nc3ccccc23)cc1	3%	.	.	.	?	.
Cc1ccc(NS(=O)(=O)c2ccc(C(=O)N3CCOCC3)cc2)cc1	.	.	.	.	1%	.
SMILES	GAA glycogen	GAA inh	GAA spleen mod	GLA inh pH 4.5	N370S GC mod	GLA spleen mod
FC(F)(F)c1ccc2c(c1)NCC1CCCN21 (stereo unspecified)	6.3µM*	3%	5%	5	3%	8%
CC(C)C[C@H](NC(=O)[C@H](CO)NC(=O)[C@@H]1CCCN1C(=O)[C@H](Cc1ccc(O)cc1)NC(=O)[C@H](CC(C)C)NC(=O)[C@H](CC(C)C)NC(=O)[C@@H]1CCCN1C(=O)[C@@H](NC(=O)[C@H](CO)NC(=O)[C@H](CO)NC(=O)[C@H](CO)NC(=O)[C@H](CO)NC(=O)[C@@H]1CCCN1C(=O)[C@@H](NC(=O)[C@@H](N)CO)C(C)C)[C@@H](C)O)C(=O)N[C@@H](C)C(=O)N[C@@H](CC(C)C)C(=O)N1CCC[C@H]1C(=O)N[C@@H](C)C(=O)N1CCC[C@H]1C(=O)O	.	.	-1%	.	-2%	0%
COc1cc(C2NC(=O)NC(C)=C2C(=O)OCc2ccc(C)cc2)cc(OC)c1OC (stereo unspecified)	6%[76.3 µM]	.	.	.	-15%	.
O=c1c2ccccc2[nH]c2ccc(O)cc12	20µM*	.	.	.	-7%	.
CSCC[C@H](N)C(=O)N[C@@H](C)C(=O)NCC(=O)N[C@@H](CCCN=C(N)N)C(=O)N[C@@H](CO)C(=O)NCC(=O)N[C@@H](CC(=O)O)C(=O)N[C@@H](CO)C(=O)N[C@@H](CC(=O)O)C(=O)N[C@@H](CCC(=O)O)C(=O)N[C@@H](CC(=O)O)C(=O)N[C@@H](CC(C)C)C(=O)N[C@@H](CC(C)C)C(=O)N[C@@H](CCCCN)C(=O)N[C@@H](C)C(=O)N[C@H](C(=O)O)C(C)C	.	.	0%	.	-11%	-16%
Fc1ccccc1-c1nc(NCc2ccco2)c2ccccc2n1	-15%	4%	1%	0	11µM*	-4%
COc1ccc(-n2c(=O)c3c4c(sc3n(Cc3ccc(F)cc3)c2=O)CN(C(C)=O)CC4)c(OC)c1	56µM*	.	.	.	.	.
CCOc1ccc(N(CC(=O)NCc2ccccc2Cl)S(=O)(=O)c2c(C)[nH]c(=O)[nH]c2=O)cc1	-8%[76.3 µM]	.	.	.	4µM*	.
Cc1ccc(C)c(NC(=S)NNC(=O)c2ccco2)c1	22µM*	0%	0%	-9	-5%	9%
Cc1c(C(=O)O)c2cc(O)ccc2n1-c1ccccc1	25µM*	-3%	-6%	5	-4%	-21%
O=C1C2=CC[C@H]3C(=O)N(C[C@@H]4CCCO4)C(=O)[C@@H]3[C@@H]2[C@H](O)[C@@H]2O[C@H]12	.	.	4%[17.4 µM]	.	8%[12.8 µM]	1%[17.5 µM]
CC(C)[C@H](NC(=O)[C@H](CCCCN)NC(=O)[C@@H](NC(=O)[C@@H]1CCCN1C(=O)[C@H](CCCN=C(N)N)NC(=O)[C@H](CCCN=C(N)N)NC(=O)[C@H](CCCCN)NC(=O)[C@H](CCCCN)NC(=O)CNC(=O)[C@@H](NC(=O)[C@@H]1CCCN1C(=O)[C@@H](N)CCCCN)C(C)C)C(C)C)C(=O)N[C@@H](Cc1ccc(O)cc1)C(=O)N1CCC[C@H]1C(=O)O	.	.	4%	.	-3%	5%
O=C1Cc2cc(S(=O)(=O)N3CCN(c4ccc([N+](=O)[O-])cc4)CC3)ccc2N1	8.2µM*	.	.	.	.	.
Cc1c(N=Cc2nc3ccccc3[nH]2)c(=O)n(-c2ccccc2)n1C	8.9µM*	-8%	6%	8	12%	10%
O=C(O)c1ccc(O)c(O)c1	5µM*	-13%	-10%	2	11%	-15%
CC1CCC(NC(=O)Nc2cccs2)CC1 (stereo unspecified)	16µM*	-8%	-7%	1	2%	0%
O=C(CC(c1ccccc1)c1cc(Br)ccc1O)NCCCN1CCOCC1 (stereo unspecified)	-6%[76.3 µM]	.	.	.	-2%	.
CC(C)[C@H](O)CC[C@@H](C)C1CC[C@H]2C3CC=C4C[C@@H](O)CC[C@]4(C)C3CC[C@]12C (stereo partly specified)	.	.	6%	.	-5%	-4%
